Data as given in PubChem BioAssay AID1159580 (chemical genetic matrix, 2015).
Screen size: about 5,500 compounds; about 2,000 (36%) were called active. Another 18% or so got no clear call; they are omitted. Cut-off read from the data, not from the text of the source: active = normalized growth mostly below about 0.91 (no sharp cut-off); inconclusive = no clear call, values can overlap the other calls; inactive = mostly above about 0.92. The list shows a part of the results.

Test: chemical genetic growth profiling, strain panel (AID 1159580);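 note: tested at 20 µM; growth read once vehicle control cultures reached saturation at 30 °C; 1 = growth at the plate median or of vehicle wells; lower values mean less growth of the strain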
Conditions: S. cerevisiae deletion strains, growth OD

Measured: normalized growth

COc1ccc(-c2oc3ccccc3c(=O)c2O)cc1OC
active: locus YAL021C, strain ccr4, hits give low values 0.164 | locus YAL026C, strain drs2, hits give low values 0.512 | locus YAL030W, strain snc1, hits give low values 0.739 | locus YBL061C, strain skt5, hits give low values 0.631 | locus YBR009C, strain hhf1, hits give low values 0.639 | locus YBR023C, strain chs3, hits give low values 0.587 | locus YBR171W, strain sec66, hits give low values 0.848 | locus YBR231C, strain swc5, hits give low values 0.509 | locus YBR279W, strain paf1, hits give low values 0.697 | locus YCL011C, strain gbp2, hits give low values 0.617 | locus YCL016C, strain dcc1, hits give low values 0.782 | locus YCL061C, strain MRC1, hits give low values 0.753 | locus YCL069W, strain vba3, hits give low values 0.762 | locus YCR088W, strain abp1, hits give low values 0.865 | locus YDL040C, strain nat1, hits give low values 0.902 | locus YDR001C, strain nth1, hits give low values 0.914 | locus YDR069C, strain doa4, hits give low values 0.175 | locus YDR137W, strain rgp1, hits give low values 0.505 | locus YDR159W, strain sac3, hits give low values 0.748 | locus YDR195W, strain ref2 0.809 | locus YDR297W, strain sur2, hits give low values 0.557 | locus YDR334W, strain swr1, hits give low values 0.524 | locus YDR335W, strain msn5, hits give low values 0.683 | locus YDR392W, strain spt3, hits give low values 0.553 | locus YEL003W, strain gim4, hits give low values 0.6 | locus YEL037C, strain rad23, hits give low values 0.692 | locus YEL061C, strain CIN8 (second series), hits give low values 0.882 | locus YER015W, strain faa2, hits give low values 0.4 | locus YER016W, strain bim1, hits give low values 0.826 | locus YER111C, strain swi4, hits give low values 0.696 | locus YER155C, strain BEM2 (second series), hits give low values 0.687 | locus YFR010W, strain ubp6, hits give low values 0.633 | locus YGL167C, strain pmr1, hits give low values 0.742 | locus YGL173C, strain kem1, hits give low values 0.37 | locus YGL240W, strain doc1, hits give low values 0.772 | locus YGL253W, strain hxk2, hits give low values 0.544 | locus YHR013C, strain ard1, hits give low values 0.466 | locus YHR027C, strain rpn1, hits give low values 0.315 | locus YHR142W, strain chs7, hits give low values 0.533 | locus YJL092W, strain hpr5, hits give low values 0.812 | locus YJL095W, strain BCK1 (second series), hits give low values 0.548 | locus YJL115W, strain asf1, hits give low values 0.901 | locus YJL129C, strain trk1, hits give low values 0.721 | locus YJL154C, strain vps35, hits give low values 0.809 | locus YJL164C, strain tpk1, hits give low values 0.497 | locus YJL166W, strain qcr8, hits give low values 0.527 | locus YJL187C, strain SWE1, hits give low values 0.635 | locus YKL160W, strain elf1, hits give low values 0.766 | locus YKR026C, strain gcn3, hits give low values 0.915 | locus YKR091W, strain srl3, hits give low values 0.875 | locus YLL001W, strain dnm1, hits give low values 0.692 | locus YLL026W, hits give low values 0.798 | locus YLL041C, strain sdh2, hits give low values 0.85 | locus YLR027C, strain aat2, hits give low values 0.673 | locus YLR221C, strain rsa3, hits give low values 0.644 | locus YLR258W, strain gsy2, hits give low values 0.733 | locus YLR262C, strain YPT6 (second series), hits give low values 0.371 | locus YLR320W, strain mms22, hits give low values 0.537 | locus YLR342W, strain FKS1, hits give low values 0.61 | locus YLR357W, strain rsc2, hits give low values 0.626 | locus YLR370C, strain arc18, hits give low values 0.785 | locus YLR384C, strain iki3, hits give low values 0.76 | locus YML120C, strain ndi1, hits give low values 0.72 | locus YMR058W, strain fet3, hits give low values 0.113 | locus YMR129W, hits give low values 0.825 | locus YMR205C, strain PFK2, hits give low values 0.369 | locus YMR231W, strain pep5, hits give low values 0.555 | locus YNL071W, strain lat1, hits give low values 0.715 | locus YNL209W, strain ssb2, hits give low values 0.222 | locus YNL248C, strain rpa49, hits give low values 0.783 | locus YNL322C, strain KRE1 (second series), hits give low values 0.776 | locus YNR049C, strain mso1, hits give low values 0.889 | locus YOR001W, strain rrp6, hits give low values 0.678 | locus YOR070C, strain gyp1, hits give low values 0.772 | locus YOR080W, strain dia2, hits give low values 0.445 | locus YOR083W, strain WHI5, hits give low values 0.617 | locus YOR106W, strain vam3, hits give low values 0.203 | locus YOR265W, strain rbl2, hits give low values 0.655 | locus YOR270C, strain vph1, hits give low values 0.32 | locus YOR290C, strain snf2, hits give low values 0.607 | locus YPL051W, strain arl3, hits give low values 0.371 | locus YPL078C, strain atp4, hits give low values 0.74 | locus YPL106C, strain sse1, hits give low values 0.572 | locus YPL240C, strain hsp82, hits give low values 0.771
inactive: locus YDL005C, strain med2, hits give low values 0.915 | locus YGL227W, strain vid30, hits give low values 0.949 | locus YHR030C, strain SLT2, hits give low values 1.01 | locus YHR079C, strain IRE1, hits give low values 0.983 | locus YJL095W, strain BCK1, hits give low values 0.962 | locus YJR066W, strain TOR1, hits give low values 0.948 | locus YLR113W, strain HOG1, hits give low values 0.957 | locus YMR125W, strain sto1, hits give low values 0.932 | locus YNL183C, strain NPR1, hits give low values 0.907 | locus YOR231W, strain MKK1, hits give low values 0.996 | locus YPL256C, strain CLN2, hits give low values 0.994
